# Data published in PubChem BioAssay (NCATS).
# “And” between values parts separate entries of the source, which are not always exact repeats. Equal values may be shown once. Results filed as inconclusive are left out. Entries that show only a call come without a potency. The source made the active and inactive calls. Unless noted, calls come from the whole dose curve; as a rule, active = well fitted curve in the direction sought with a large enough effect; inconclusive = small, poorly fitted or top-dose-only effect, or another doubt; inactive = no such curve, though single readings can be large; an effect the other way counts as inactive or inconclusive.
# Assays:
# [1] = molecular target: Thyroid hormone receptor beta (Homo sapiens) (UniProt P10828); test: qHTS assay for small molecule agonists of thyroid hormone receptor beta signaling (AID 588545; calls by dose curve)
# Chain of Thyroid hormone receptor beta (Homo sapiens) (P10828 whole entry, looked up): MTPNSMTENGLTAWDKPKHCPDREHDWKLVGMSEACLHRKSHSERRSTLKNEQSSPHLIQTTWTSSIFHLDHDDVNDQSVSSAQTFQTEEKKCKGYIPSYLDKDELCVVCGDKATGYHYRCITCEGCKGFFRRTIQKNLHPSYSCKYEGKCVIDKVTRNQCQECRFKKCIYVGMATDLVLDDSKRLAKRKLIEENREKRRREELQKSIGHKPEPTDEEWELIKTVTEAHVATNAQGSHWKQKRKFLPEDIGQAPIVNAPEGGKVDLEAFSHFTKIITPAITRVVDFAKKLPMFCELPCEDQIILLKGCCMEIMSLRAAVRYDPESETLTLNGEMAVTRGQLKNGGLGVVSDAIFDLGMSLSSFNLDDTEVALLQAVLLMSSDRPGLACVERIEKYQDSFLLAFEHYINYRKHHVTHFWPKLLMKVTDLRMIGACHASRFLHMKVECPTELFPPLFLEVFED
# How it was run: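 TR-UAS-bla GripTite HEK 293 cells (2500/well, medium with 2% charcoal/dextran FBS) were treated in agonist mode for 18 h at 37 C, titrated. Beta-lactamase was read by CCF4 ratio after 2 h; normalized to 10 nM T3 (100%) and DMSO, Hill-fitted for EC50 and efficacy.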
# [2] = qHTS assay for small molecule antagonists of retinoid X receptor alpha signaling (AID 588546; active = well fitted inhibition curve with a large enough effect in the signal ratio, with a control signal flat, not every such curve was filed as active; the % refers to the signal ratio;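 note: cells stimulated with 9-cis-retinoic acid as agonist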); details: HEK293T RXRa-UAS-bla, beta-lactamase ratio, antagonist mode; measured here: W530 green channel, cytotoxicity proxy
# How it was run: (§1)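 Beta-lactamase reporter inhibition, read as CCF4 fluorescence ratio (ex 405, em 460/530 nm) after 2 h at RT. HEK293T UAS-bla cells, 2500/well, were stimulated with 9-cis-RA at 500 or 100 nM final alongside test compound for 18 h at 37 C.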
# [3] = molecular target: Retinoic acid receptor RXR-alpha (Homo sapiens) (UniProt P19793); test: as above; details: HEK293T RXRa-UAS-bla, beta-lactamase ratio, antagonist mode
# Chain of Retinoic acid receptor RXR-alpha (Homo sapiens) (P19793 whole entry, looked up): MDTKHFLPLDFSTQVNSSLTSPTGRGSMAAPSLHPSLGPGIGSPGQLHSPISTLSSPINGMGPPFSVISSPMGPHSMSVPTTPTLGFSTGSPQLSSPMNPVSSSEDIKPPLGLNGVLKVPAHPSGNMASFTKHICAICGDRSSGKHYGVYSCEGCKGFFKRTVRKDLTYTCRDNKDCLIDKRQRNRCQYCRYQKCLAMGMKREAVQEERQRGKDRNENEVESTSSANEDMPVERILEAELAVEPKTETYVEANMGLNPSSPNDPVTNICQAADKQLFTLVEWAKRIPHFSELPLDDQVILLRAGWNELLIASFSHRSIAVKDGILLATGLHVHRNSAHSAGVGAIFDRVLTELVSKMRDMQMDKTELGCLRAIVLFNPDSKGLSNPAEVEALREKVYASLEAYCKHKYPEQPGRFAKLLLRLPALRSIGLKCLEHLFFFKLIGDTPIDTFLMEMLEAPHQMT
# How it was run: as §1
# [4] = molecular target: Thyroid hormone receptor beta (Homo sapiens) (UniProt P10828); test: qHTS assay for small molecule antagonists of thyroid hormone receptor beta signaling (AID 588547; active = well fitted inhibition curve with a large enough effect in the signal ratio, with a control signal flat, not every such curve was filed as active; the % refers to the signal ratio;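 note: cells stimulated with 0.4 nM T3 agonist during compound exposure; series mostly up to about 77 µM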); details: TR-UAS-bla HEK293, beta-lactamase ratio, antagonist mode, 18 h
# How it was run: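 TR-UAS-bla GripTite HEK293 cells in 2% charcoal/dextran FBS medium; compounds 0.59 nM to 92 uM with T3 at 0.4nM final, 18 h at 37 C. Beta-lactamase read by CCF4 fluorescence (460/530 nm); Hill fits gave IC50 and efficacy.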
# [5] = molecular target: Luciferin 4-monooxygenase (Photinus pyralis) (UniProt P08659); test: Biochemical firefly luciferase enzyme assay for NPC (AID 624030); note: nearly all actives have a fitted effect of over 70% in size; note: potency is the fitted concentration of half-maximal effect
# Chain of Luciferin 4-monooxygenase (Photinus pyralis) (P08659 whole entry, looked up): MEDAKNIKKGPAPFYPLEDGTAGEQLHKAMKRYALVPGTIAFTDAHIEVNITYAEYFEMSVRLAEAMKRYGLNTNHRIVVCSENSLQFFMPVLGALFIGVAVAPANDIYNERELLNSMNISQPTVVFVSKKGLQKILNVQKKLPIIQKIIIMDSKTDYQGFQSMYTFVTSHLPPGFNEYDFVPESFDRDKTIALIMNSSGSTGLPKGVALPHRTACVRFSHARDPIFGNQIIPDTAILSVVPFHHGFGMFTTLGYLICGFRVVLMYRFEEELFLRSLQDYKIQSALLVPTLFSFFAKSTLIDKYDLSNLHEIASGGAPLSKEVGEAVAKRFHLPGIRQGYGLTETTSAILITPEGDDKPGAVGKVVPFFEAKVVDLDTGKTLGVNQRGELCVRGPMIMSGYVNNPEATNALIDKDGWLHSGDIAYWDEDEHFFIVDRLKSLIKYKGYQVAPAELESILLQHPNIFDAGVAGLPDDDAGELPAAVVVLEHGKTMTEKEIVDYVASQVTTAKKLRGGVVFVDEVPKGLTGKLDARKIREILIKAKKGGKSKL
# How it was run: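 Purified P. pyralis luciferase at 10 nM in 50 mM Tris Acetate (final), luminescence read within 5 minutes of enzyme addition to compounds. Activity normalised to PTC124 versus DMSO; concentration-response curves classed by r2, magnitude and activity.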
# [6] = S16 Schwann cell viability assay (CellTiter-Glo assay) (AID 624031);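 note: native untransfected S16 rat Schwann cells; cellular ATP luminescence as a viability measure; series mostly up to about 58 µM; nearly all actives have a fitted effect of over 70% in size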
# How it was run: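 Concentration-effect curves come from CellTiter-Glo luminescence of S16 rat Schwann cells after 24 h compound exposure. Each reading was normalized to DMSO wells (0%) and wells without cells, and curves were ranked by r2 and response magnitude.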
# [7] = molecular target: Glutaminase kidney isoform, mitochondrial (Homo sapiens) (UniProt O94925); test: qHTS for Inhibitors of Glutaminase (GLS): LOPAC Validation (AID 624146);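 note: glutamate product detected by oxidase and peroxidase coupled Amplex red fluorescence gain; series mostly up to about 46 µM; nearly all actives have a fitted effect of over 60% in size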
# Chain of Glutaminase kidney isoform, mitochondrial (Homo sapiens) (O94925 whole entry, looked up, canonical isoform): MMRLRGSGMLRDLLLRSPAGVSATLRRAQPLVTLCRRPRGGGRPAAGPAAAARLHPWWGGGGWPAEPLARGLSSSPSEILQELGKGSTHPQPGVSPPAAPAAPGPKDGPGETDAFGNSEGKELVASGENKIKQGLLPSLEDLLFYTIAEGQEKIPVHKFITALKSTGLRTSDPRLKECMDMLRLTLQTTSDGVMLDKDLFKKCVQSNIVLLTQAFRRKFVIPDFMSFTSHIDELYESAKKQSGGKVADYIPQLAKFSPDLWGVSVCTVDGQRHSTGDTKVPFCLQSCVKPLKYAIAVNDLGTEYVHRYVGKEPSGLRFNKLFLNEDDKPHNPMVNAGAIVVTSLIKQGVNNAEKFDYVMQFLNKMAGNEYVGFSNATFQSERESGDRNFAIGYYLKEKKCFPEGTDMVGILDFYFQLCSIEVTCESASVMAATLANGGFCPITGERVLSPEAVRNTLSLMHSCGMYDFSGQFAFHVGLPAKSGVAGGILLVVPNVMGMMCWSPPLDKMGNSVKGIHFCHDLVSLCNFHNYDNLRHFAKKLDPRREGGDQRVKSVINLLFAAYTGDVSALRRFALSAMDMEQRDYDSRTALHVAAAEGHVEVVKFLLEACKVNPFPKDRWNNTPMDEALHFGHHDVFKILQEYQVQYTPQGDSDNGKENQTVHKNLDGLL
# How it was run: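 hKGA in 45 mM KH2PO4 (pH 8.2), 0.02% Tween-20 with compound, then 1mM L-Glutamine (stock as added) plus glutamate oxidase/HRP/Amplex red coupling mix. Fluorescence read initially and after 30 min at RT; signal change reflects glutamate formation.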
# [8] = molecular target: Voltage-gated inwardly rectifying potassium channel KCNH2 (Homo sapiens) (UniProt Q12809); test: qHTS Assay for Small Molecule Inhibitors of the Human hERG Channel Activity (AID 588834);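 note: lower thallium flux fluorescence means stronger hERG block; nearly all actives have a fitted effect of over 50% in size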; note: potency is the fitted concentration of half-maximal effect
# Chain of Voltage-gated inwardly rectifying potassium channel KCNH2 (Homo sapiens) (Q12809 whole entry, looked up): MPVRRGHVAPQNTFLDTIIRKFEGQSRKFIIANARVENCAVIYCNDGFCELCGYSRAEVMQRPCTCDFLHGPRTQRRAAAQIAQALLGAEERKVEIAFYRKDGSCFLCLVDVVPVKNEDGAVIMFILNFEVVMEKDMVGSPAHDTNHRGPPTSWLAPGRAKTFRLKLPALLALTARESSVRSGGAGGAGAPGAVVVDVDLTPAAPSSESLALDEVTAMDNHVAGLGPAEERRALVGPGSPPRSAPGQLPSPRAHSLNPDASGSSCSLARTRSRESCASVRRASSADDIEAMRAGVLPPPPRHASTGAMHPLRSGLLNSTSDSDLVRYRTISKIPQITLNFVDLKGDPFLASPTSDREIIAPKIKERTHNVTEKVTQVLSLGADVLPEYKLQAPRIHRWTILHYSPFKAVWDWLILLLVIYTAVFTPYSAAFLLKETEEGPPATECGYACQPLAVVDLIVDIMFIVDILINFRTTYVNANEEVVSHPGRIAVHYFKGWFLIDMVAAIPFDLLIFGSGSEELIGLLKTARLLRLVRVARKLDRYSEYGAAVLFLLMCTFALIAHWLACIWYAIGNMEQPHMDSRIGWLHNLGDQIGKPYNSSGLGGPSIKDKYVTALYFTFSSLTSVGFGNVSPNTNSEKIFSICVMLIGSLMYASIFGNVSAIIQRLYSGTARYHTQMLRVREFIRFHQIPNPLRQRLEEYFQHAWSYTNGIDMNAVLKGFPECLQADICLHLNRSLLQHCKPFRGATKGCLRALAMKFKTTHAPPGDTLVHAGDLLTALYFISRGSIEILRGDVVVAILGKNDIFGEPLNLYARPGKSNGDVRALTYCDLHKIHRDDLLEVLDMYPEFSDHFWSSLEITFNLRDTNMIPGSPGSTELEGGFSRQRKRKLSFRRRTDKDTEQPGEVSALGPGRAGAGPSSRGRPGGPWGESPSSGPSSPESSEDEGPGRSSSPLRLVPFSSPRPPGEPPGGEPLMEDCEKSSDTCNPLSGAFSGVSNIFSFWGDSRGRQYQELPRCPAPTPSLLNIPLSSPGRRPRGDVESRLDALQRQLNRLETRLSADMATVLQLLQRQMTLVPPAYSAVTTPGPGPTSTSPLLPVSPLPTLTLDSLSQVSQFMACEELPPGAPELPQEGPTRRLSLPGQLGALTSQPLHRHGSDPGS
# How it was run: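 Blockade is seen as reduced FluxOR thallium-flux fluorescence in U2OS cells expressing hERG from a BacMam construct, in Opti-MEM with 2% FCS. Concentration-response data fitted to the Hill equation for AC50.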
# [9] = S16 Schwann cell PMP22 intronic element beta-lactamase assay (AID 624044; calls by dose curve; note: nearly all actives have a fitted effect of over 15% in size; note: potency is the fitted concentration of half-maximal effect)
# How it was run: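 Rat S16 Schwann cells with beta-Lac driven by a PMP22 intronic element, compound-treated 24 h at 37 °C. LiveBLAzer FRET B/G read: 460 nm normalized to potassium clavulanate vs DMSO; 535 nm FRET as viability; concentration-effect curves classified.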
compound,measurement,setting,value
CCn1cc(C(=O)O)c(=O)c2ccc(C)nc21,outcome,[1],inactive
same,max response,[2],14% and -13.8%
same,max response,[3],-0.374% (inactive) and 6.98% (inactive)
same,activity change % (negative = inhibition),[4],17.4% (inactive) and 3.09% (inactive)
same,Potency,[5],inactive
same,Potency,[6],inactive
same,Potency,[7],inactive
CCCNC(=O)NS(=O)(=O)c1ccc(Cl)cc1,outcome,[1],inactive
same,max response,[2],-1.39% and 4.27%
same,max response,[3],15% (inactive) and -16.7% (inactive)
same,activity change % (negative = inhibition),[4],15.7% (inactive) and -17.5% (inactive)
same,Potency,[8],inactive
same,Potency,[5],inactive
same,Potency,[6],inactive
same,Potency,[7],inactive
O=C(CCCCCCC(=O)Nc1ccccc1)NO,Potency,[8],inactive
same,Potency,[5],inactive
same,Potency,[6],inactive
same,Potency,[9],2.24 µM (active)
CCN(CC)C(=O)c1ccc(O)c(OC)c1,Potency,[8],inactive
same,Potency,[5],inactive
same,Potency,[6],inactive
O=C(O)c1c(Cl)c(Cl)c(Cl)c(Cl)c1-c1c2cc(I)c(=O)c(I)c-2oc2c(I)c(O)c(I)cc12,Potency,[8],12.6 µM (active)
same,Potency,[5],25.6 µM (active)
same,Potency,[6],inactive
same,Potency,[9],inactive
O=c1cc(-c2ccccc2)oc2cc(O)cc(O)c12,outcome,[1],inactive
O=c1[nH]cnc2c1ncn2[C@H]1CC[C@@H](CO)O1,outcome,[1],inactive
same,max response,[2],-5.91%
same,max response,[3],9.86% (inactive)
same,activity change % (negative = inhibition),[4],9.23% (inactive)
same,Potency,[8],inactive
same,Potency,[5],inactive
same,Potency,[6],inactive
same,Potency,[9],inactive
COCCCCC(=NOCCN)c1ccc(C(F)(F)F)cc1,Potency,[5],inactive
same,Potency,[9],inactive
COc1ccc(Cc2nccc3cc(OC)c(OC)cc23)cc1OC,Potency,[5],inactive
same,Potency,[6],inactive
same,Potency,[7],inactive
N#C[C@H]1C[C@H]2C[C@@H]2N1C(=O)[C@@H](N)C12CC3CC(CC(O)(C3)C1)C2,Potency,[5],inactive
COc1ccccc1N1CCN(CCCNc2cc(=O)n(C)c(=O)n2C)CC1,Potency,[8],inactive
same,Potency,[5],inactive
same,Potency,[6],inactive
same,Potency,[7],inactive
COc1cccc(-c2cc(=O)c3ccccc3o2)c1N,Potency,[8],inactive
same,Potency,[7],inactive
CC(=O)CCCCn1c(=O)c2c(ncn2C)n(C)c1=O,Potency,[8],inactive
same,Potency,[5],inactive
same,Potency,[6],inactive
same,Potency,[7],inactive
NC[C@@H]1O[C@@H](O[C@H]2[C@@H](O)[C@H](O[C@@H]3[C@@H](O)[C@@H](N)C[C@H](N)[C@H]3O[C@H]3O[C@H](CN)[C@@H](O)[C@@H](O)[C@H]3N)O[C@H]2CO)[C@H](N)[C@@H](O)[C@@H]1O,Potency,[5],inactive
O=C1Nc2ccc(Cl)cc2C(C#CC2CC2)(C(F)(F)F)O1 (stereo not drawn),Potency,[5],inactive
same,Potency,[6],inactive
same,Potency,[9],inactive
Clc1ccc(COC(Cn2ccnc2)c2ccc(Cl)cc2Cl)cc1 (stereo not drawn),Potency,[5],inactive
same,Potency,[6],inactive
same,Potency,[9],inactive
